Values without a mark were called inactive.
Tested on: Vero E6 infected with SARS-CoV-2
Assay: inhibition of SARS-CoV-2 cytopathic effect; higher = more antiviral protection, active = above 15
Conditions: 48 h

SMILES	inhibition of SARS-CoV-2 cytopathic effect (1 nM) [%]	inhibition of SARS-CoV-2 cytopathic effect (8.33 nM) [%]	inhibition of SARS-CoV-2 cytopathic effect (100 nM) [%]	inhibition of SARS-CoV-2 cytopathic effect (833.33 nM) [%]	inhibition of SARS-CoV-2 cytopathic effect (10000 nM)
COc1cc2c(NC3CCN(CC4CCCCC4)CC3)nc(N3CCCN(C(C)C)CC3)nc2cc1OCCCN1CCCCC1	0.74	-1.71	-3.06	0.36	-20.7%
N[C@H](C(=O)O)c1ccc(O)cc1 [oxfenicine]	2.15	3.82	2.38	0.58	2.3%
CCCC[C@@H](C=O)NC(=O)[C@H](CC(C)C)NC(=O)OCc1ccccc1 [calpeptin]	-1.61	-1.53	-2.86	14.7	66.9% (active)
Cc1c(-c2ccccc2)oc2c(C(=O)OCCN3CCCCC3)cccc2c1=O [flavoxate]	-1.05	0.44	0.93	-0.65	0.61%
CCC(C)CCCC(=O)N[C@@H](CCN)C(=O)N[C@H](C(=O)N[C@@H](CCN)C(=O)N[C@H]1CCNC(=O)[C@H]([C@@H](C)O)NC(=O)[C@H](CCN)NC(=O)[C@H](CCN)NC(=O)[C@H](CC(C)C)NC(=O)[C@@H](CC(C)C)NC(=O)[C@H](CCN)NC1=O)[C@@H](C)O (stereo not given in full) [colistin]	0.955	-0.06	3.56	0.76	-2.41%
COC(=O)Nc1nc2cc(C(=O)c3ccccc3)ccc2[nH]1 [mebendazole]	-1.33	0.93	-0.07	0.95	0.89%
